# In PubChem BioAssay (NCATS):
# “And” between values parts separate entries of the source, which are not always exact repeats. Identical values can stand only once. Results filed as inconclusive are left out. Some compounds were tested as several samples or in several runs, with calls that do not always agree. The source made the active and inactive calls. Unless noted, calls follow the shape of the dose curve; as a rule, active = well fitted curve in either direction with a large enough effect (not every such curve was filed as active); inconclusive = small, poorly fitted or top-dose-only effect, or another doubt; inactive = flat fitted curve, though single readings scatter.
# Columns and labels:
# [1] = AP1 Signaling Pathway (AID 357); also: % is scaled to controls: 0 for no effect and ±100 for the full control effect
# Summary of the method: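 AP-1-bla ME-180 cells with beta-lactamase reporter under AP-1 response element, stimulated with EC50 EGF; compounds titrated, 5 hours at 37 degrees Celsius. CCF4 read at 460/530 nm ratio; positive and negative modulators judged by AC50.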
# [2] = NFAT Signaling Pathway (AID 444); conditions: Jurkat NFAT-bla M1, carbachol, beta-lactamase ratio, 5 h; at 38 µM (top of the series) unless noted;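 also: carbachol stimulus at about its EC50 of 1 µM final; % is scaled to controls: 0 for no effect and ±100 for the full control effect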
# Summary of the method: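 Jurkat cells carrying an NFAT-driven β-lactamase reporter and co-transfected muscarinic M1 receptor were treated with compound plus carbachol (1 uM final, an EC50 level) for 5 h at 37 °C. CCF4 loading followed for 1 h at RT; 460/530 nm ratio gave %activity.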
# [3] = Stat Signaling Pathway (AID 446); conditions: ME-180 (cervical carcinoma) SIE beta-lactamase reporter, IL-6 stimulated, 5 h; at 38 µM (top of the series) unless noted;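 also: ME-180 cervical cancer cells given 40 pM IL-6 alongside compound; SIE-controlled beta-lactamase reporter measured as 460/530 nm FRET emission ratio; % is scaled to controls: 0 for no effect and ±100 for the full control effect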
# Summary of the method: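 Overnight-plated ME-180 cells bearing a STAT Inducible Element beta-lactamase reporter; 5 h co-exposure to compound and 40 pM IL-6; values normalized to 300 pM IL-6 and 125 nM JAK inhibitor controls.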
# [4] = molecular target: Glucocorticoid receptor (Homo sapiens) (UniProt P04150); assay: GR-GFP Redistribution (AID 450;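 active = compounds whose dose series gives a full or clear partial fitted curve of increased nuclear translocation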; also: potency is read from the fitted curve at half-maximal effect); conditions: U2OS GR-GFP nuclear translocation, laser cytometry, 2 h
# Sequence of Glucocorticoid receptor (Homo sapiens) (P04150 whole entry, looked up, the tested form may be a part): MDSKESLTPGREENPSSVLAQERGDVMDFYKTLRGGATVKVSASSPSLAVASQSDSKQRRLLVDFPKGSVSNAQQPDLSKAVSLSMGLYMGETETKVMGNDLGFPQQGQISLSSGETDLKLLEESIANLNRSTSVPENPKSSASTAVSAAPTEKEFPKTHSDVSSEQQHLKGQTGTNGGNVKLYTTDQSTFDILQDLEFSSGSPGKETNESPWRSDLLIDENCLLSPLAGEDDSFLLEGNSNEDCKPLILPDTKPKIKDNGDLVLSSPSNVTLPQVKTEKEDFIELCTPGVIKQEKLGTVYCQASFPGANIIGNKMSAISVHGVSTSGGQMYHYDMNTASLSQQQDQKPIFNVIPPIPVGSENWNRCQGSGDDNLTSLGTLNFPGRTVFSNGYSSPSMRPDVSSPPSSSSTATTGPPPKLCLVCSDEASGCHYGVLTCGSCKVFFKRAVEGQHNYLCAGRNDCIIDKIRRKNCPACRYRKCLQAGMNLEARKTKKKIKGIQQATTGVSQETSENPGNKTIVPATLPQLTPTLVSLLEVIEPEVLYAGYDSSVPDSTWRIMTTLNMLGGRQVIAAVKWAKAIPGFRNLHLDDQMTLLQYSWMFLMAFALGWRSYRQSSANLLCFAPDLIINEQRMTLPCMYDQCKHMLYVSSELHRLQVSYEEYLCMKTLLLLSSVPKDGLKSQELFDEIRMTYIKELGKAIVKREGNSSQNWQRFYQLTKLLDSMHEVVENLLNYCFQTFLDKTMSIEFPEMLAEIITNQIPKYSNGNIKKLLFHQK
# [5] = molecular target: Glucocorticoid receptor (Homo sapiens) (UniProt P04150); assay: GR-EFC Redistribution (AID 451; calls by dose curve; also: potency is read from the fitted curve at half-maximal effect); conditions: CHO-K1 GR-EFC translocation, beta-gal luminescence, 2 h
# Summary of the method: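 CHO-K1 cells stably expressing nuclear-localized β-gal enzyme acceptor and GR fused C-terminally to the enzyme donor fragment; ligand-driven nuclear translocation restores β-gal by complementation. Compounds titrated up to 46 uM final, 2 h at 37 °C; luminescence read.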
# [6] = molecular target: Mitogen-activated protein kinase 10 (Mus musculus) (UniProt Q61831); assay: JNK3 AlphaScreen Assay (AID 530);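 also: kinase came from lysate of stimulated human HepG2 cells; signal reports phosphorylation of biotinylated GST-cJun 1-79 at Ser73 with 10 µM ATP; % is scaled to controls: 0 for no effect and ±100 for the full control effect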
# Summary of the method: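 Phosphorylation of biotinylated GST-cJun(1-79) at Ser73 is measured by AlphaScreen proximity luminescence. Enzyme is JNK3 in HepG2 lysates activated with interleukin-1beta and tumor necrosis factor alpha; ATP is 10 uM final.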
# [7] = molecular target: Cytochrome P450 1A2 (Homo sapiens) (UniProt P05177); assay: p450-cyp1a2 (AID 410; calls by dose curve; also: potency is read from the fitted curve at half-maximal effect;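 as to activity change, negative = inhibition: -100% = full effect of reference inhibitor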)
# Sequence of Cytochrome P450 1A2 (Homo sapiens) (P05177 whole entry, looked up): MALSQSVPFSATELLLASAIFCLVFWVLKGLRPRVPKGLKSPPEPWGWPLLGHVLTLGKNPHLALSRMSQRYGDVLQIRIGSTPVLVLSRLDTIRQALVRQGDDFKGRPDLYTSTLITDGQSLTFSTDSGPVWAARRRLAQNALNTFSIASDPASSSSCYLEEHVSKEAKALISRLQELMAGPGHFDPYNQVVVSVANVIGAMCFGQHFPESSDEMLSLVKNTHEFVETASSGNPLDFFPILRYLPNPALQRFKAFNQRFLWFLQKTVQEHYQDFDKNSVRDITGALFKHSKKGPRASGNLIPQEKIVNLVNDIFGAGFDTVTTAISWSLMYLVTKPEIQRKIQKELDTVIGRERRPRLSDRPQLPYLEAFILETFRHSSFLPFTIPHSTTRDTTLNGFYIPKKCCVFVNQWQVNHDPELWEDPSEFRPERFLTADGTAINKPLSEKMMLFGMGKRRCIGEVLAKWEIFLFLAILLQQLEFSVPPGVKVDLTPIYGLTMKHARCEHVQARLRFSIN
# Summary of the method: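 O-Demethylation of luciferin 6' methyl ether by human CYP1A2 is monitored as luciferase luminescence. Substrate sits at Km (100uM); enzyme is 20nM. Values are scaled to 57 uM furafylline as maximal inhibition.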
SMILES,outcome [1],"activity change, negative = inhibition [2]","activity, negative = inhibition [3]",Potency [4],Potency [5],outcome [6],Potency [7]
Clc1cc(I)cc(Cl)c1NC1=NCCN1,inactive,-4.12% (inactive),-14.2% (inactive),> 46 µM (inactive),> 46 µM (inactive),,
CCS(=O)(=O)Nc1cccc(C(=C2CCCCC2)c2cnc[nH]2)c1,inactive,4.67% (inactive),-26.3% (inactive),> 46 µM (inactive),> 46 µM (inactive),inactive,
N#CC(C#N)=Cc1cc(O)c(O)c(O)c1,inactive,-8.53% (inactive),2.4% (inactive),> 46 µM (inactive),> 46 µM (inactive),,inactive
NCCc1c[nH]c2ccc(C(N)=O)cc12,inactive,4.42% (inactive),4.94% (inactive),> 46 µM (inactive),> 46 µM (inactive),inactive,
CCCN(CCC)[C@@H]1CCc2cccc(O)c2C1,inactive,-1.36% (inactive),-0.802% (inactive),> 46 µM (inactive),> 46 µM (inactive),inactive,inactive and 31.6 µM (active)
O=C(O)c1cc[c]([Hg][Cl])cc1,inactive,,-0.208% (inactive),> 46 µM (inactive),> 46 µM (inactive),inactive,3.16 µM (active)
CN1CCc2cccc(Cl)c2CC1,inactive,3.59% (inactive),15.3% (inactive),> 46 µM (inactive),> 46 µM (inactive),,inactive
CN1CCC(c2c[nH]c3ccc(O)cc23)CC1,inactive,-5.82% (inactive),-0.0693% (inactive),> 46 µM (inactive),> 46 µM (inactive),inactive,31.6 µM (active)
c1ccc2c(N3CCNCC3)cccc2c1,inactive,-26.6% (inactive),-46.5% (inactive),> 46 µM (inactive),> 46 µM (inactive),inactive,
O=c1c2ccccc2[se]n1-c1ccccc1,inactive,,,> 46 µM (inactive) and > 20.6 µM (inactive),> 46 µM (inactive) and > 20.6 µM (inactive),,3.98 µM (active) and 794 nM (active)
C[C@@H]1[C@@H]2Cc3ccc(O)cc3[C@@]1(C)CCN2CC1CC1,inactive,,-18.1% (inactive),> 46 µM (inactive),> 46 µM (inactive),inactive,inactive
NC(=O)CI,inactive,6.62% (inactive),,,,inactive,31.6 µM (active)
